From paper PMC4336329 (PLoS ONE, 2015) come the findings set out here.

About 14,000 (4.5%) of roughly 310,000 compounds showed an effect of 50% or more. Effects have a minus sign here. Only a selection was taken, and strong results are over-represented in it overall.
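Also: peak tail current of the secondary pulse compared with the same well before compound.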

The target of this experiment is human ether-à-go-go-related gene (hERG) potassium channel (human, UniProt Q12809). Put plainly: primary screen, population patch clamp on CHO cells stably expressing hERG; higher = less effect of the substance.
human ether-à-go-go-related gene (hERG) potassium channel, sequence (Q12809 whole entry, looked up): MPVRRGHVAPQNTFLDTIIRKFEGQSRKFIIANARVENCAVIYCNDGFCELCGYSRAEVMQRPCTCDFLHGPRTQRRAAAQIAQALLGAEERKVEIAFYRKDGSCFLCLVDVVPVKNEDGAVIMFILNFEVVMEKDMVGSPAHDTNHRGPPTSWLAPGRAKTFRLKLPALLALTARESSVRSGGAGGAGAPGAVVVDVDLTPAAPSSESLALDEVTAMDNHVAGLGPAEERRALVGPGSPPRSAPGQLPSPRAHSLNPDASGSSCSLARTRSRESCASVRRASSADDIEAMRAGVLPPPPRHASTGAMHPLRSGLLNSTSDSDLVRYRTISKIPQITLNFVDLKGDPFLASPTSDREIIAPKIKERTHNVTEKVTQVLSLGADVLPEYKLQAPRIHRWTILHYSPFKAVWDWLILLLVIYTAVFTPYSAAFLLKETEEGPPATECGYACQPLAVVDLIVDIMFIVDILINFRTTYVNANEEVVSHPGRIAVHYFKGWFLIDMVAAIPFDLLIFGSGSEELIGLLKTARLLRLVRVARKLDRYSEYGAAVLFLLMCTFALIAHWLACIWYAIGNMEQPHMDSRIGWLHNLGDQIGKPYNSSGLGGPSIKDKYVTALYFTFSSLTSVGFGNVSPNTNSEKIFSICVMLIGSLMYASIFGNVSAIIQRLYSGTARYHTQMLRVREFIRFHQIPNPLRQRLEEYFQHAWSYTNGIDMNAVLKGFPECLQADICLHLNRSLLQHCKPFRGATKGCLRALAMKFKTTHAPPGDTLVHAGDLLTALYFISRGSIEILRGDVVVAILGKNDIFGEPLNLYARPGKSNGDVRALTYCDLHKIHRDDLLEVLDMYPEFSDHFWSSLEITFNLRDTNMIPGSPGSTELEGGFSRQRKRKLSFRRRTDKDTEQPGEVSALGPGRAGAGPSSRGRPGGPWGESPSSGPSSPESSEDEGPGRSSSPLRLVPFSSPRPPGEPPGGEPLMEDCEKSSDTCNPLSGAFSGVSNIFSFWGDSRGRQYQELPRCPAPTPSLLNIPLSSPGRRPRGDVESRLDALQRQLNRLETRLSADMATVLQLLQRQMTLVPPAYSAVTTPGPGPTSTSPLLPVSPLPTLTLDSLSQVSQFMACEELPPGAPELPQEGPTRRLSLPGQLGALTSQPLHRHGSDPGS
`CCc1noc(C)c1C(=O)Nc1cccc(S(=O)(=O)N(C)c2ccccc2)c1`: the “hERG current change (%, negative = inhibition) at 10uM” value is reported as -22.1%.
For `O=C1NC2(CCCCCC2)Cc2ccccc21`, the “hERG current change (%, negative = inhibition) at 10uM” value was -21.2%.
As to `COc1cccc2c1OCC([C@@H]1C[C@H]3CN(Cc4cccc(Cl)c4)C(=O)[C@]34CCCN14)=C2`, the “hERG current change (%, negative = inhibition) at 10uM” value is listed as -45.2%.
The value for `COc1ccc(Nc2nc(N)c([N+](=O)[O-])c(N3CCN(C)CC3)n2)cc1` was -26.6%.
Next, `CCCN(CCC)CCNC(=O)C1CCN(Cc2nc(-c3ccc(Cl)cc3)oc2C)CC1`: -60.6%; `COc1ccc(OC)c(S(=O)(=O)N2CCC(C(=O)NCc3ccncc3)CC2)c1`: 16.4%; `CCN1CCN(c2nc(Nc3ccc(C)c(C)c3)nc(N)c2[N+](=O)[O-])CC1`: -75%.
Next, `CCN(CC)CCn1c2ccccc2c2cnc(N)c(C#N)c21`: -60.5%; `CCN(CC)S(=O)(=O)c1cccc(C(=O)N/N=C/c2ccc(O)c(O)c2O)c1`: 11.4%; `CCN1CCN(Cc2cc(Br)cc(OC)c2O)CC1`: -20.4%.
Regarding `C=CCn1c(=N)n(CC(O)c2ccco2)c2ccccc21.Cl` (stereo not drawn), the “hERG current change (%, negative = inhibition) at 10uM” value is recorded as -23.1%.
The value for `CN(C)c1ccc(-c2cccc(C3CC=CC4C3C(=O)N(Cc3ccccc3)C4c3ccc4ccccc4c3)c2)cc1` (stereo not drawn) was 17.5%; that for `CCCc1cc(=O)oc2cc(OCC(=O)NCCCN3CCOCC3)c(Cl)cc12` was -73%.
The value for `Cc1cccc(N/C(N)=N/c2nc(C)cc(C)n2)c1` was -28%.
Next, `CCN(C(=O)c1cc2c(=O)n3cccc(C)c3nc2n1CCCOC)C1CCCCC1`: -44.1%; `O=C(CN1C2CCC1CC(O)(c1cccnc1)C2)Nc1ccc2c(c1)OCO2` (stereo not drawn): -53.1%; `CCCNC(=O)Nc1ccccc1C(=O)Nc1ccc(OC)cc1`: 2.77%.
Turning to `CCN1CCN(c2ccc(S(=O)(=O)N3CCOCC3)cc2NC(=O)COc2ccc(F)cc2Cl)CC1`, the “hERG current change (%, negative = inhibition) at 10uM” value is reported as -24.4%.
Next, `COc1ccc2c(c1OC)C(C1c3c(cc4c(c3OC)OCO4)CCN1C)OC2=O` (stereo not drawn): -7.14%; `Cc1oc(C(C)(C)C)cc1C(N)=O`: 12.7%; `Cc1cc(C(=O)COC(=O)C2CCN(C(=O)c3ccc(Cl)cc3)CC2)c(C)n1CC1CCCO1` (stereo not drawn): -15.2%.
Turning to `CCCSCCCNC(=O)Cn1cc2c(n1)CCC(C)C2` (stereo not drawn), the “hERG current change (%, negative = inhibition) at 10uM” value is reported as -12.8%.
Regarding `CN(C)c1ccc(Nc2ncnc3ccc(Br)cc23)cc1`, the “hERG current change (%, negative = inhibition) at 10uM” value is 20.4%.
Next, `O=C(c1ccco1)N1CCN(S(=O)(=O)c2ccc(Cl)cc2)CC1`: 2.47%.
Regarding `CCn1c(CCC(=O)N(C)CC(=O)Nc2cccc(F)c2)nc2cc(S(=O)(=O)N(C)C)ccc21`, the “hERG current change (%, negative = inhibition) at 10uM” value is recorded as -19.3%.
For `O=C(Nc1ccccc1)C1CCCN(C(=O)c2ccc(Cl)cc2)C1` (stereo not drawn), the “hERG current change (%, negative = inhibition) at 10uM” value is -9.92%.
The value for `CCOC(=O)c1oc2ccc(CNC(C)(C)C)c(Cl)c2c1C.O=C(O)C(=O)O` was -5.61%.
The value for `COc1ccc(-n2c(SCC(=O)Nc3nc(C)cs3)nnc2-c2ccoc2C)cc1` was -81%.
Next, `O=C(Oc1ccc(/C=N/Nc2ccccc2)cc1)c1ccccc1`: 15.4%; `Cc1ccc2nc(SCC(=O)Nc3cccc4ccccc34)nc(=O)n2c1`: -14%; `COc1ccc(-c2nc3ccc([N+](=O)[O-])cc3[nH]2)cc1`: 13.5%.
`COc1cccc(=O)c2c(C)n(-c3ccc(C(=O)O)cc3)c(C)c12`: the “hERG current change (%, negative = inhibition) at 10uM” value is reported as 6.33%.
The value for `CCOC(=O)C1(Cc2cccc(F)c2)CCN(Cc2cnn(CC)c2)CC1` was -32.2%.
The value for `O=C(CSC1=Nc2ccccc2C2=NC(CC(=O)NCc3ccco3)C(=O)N12)NCc1ccco1` (stereo not drawn) was 7.61%; that for `O=C(CSc1nc2ccccc2c(=O)n1CCCC(=O)N1CCCC1)NCc1ccco1` was -62.4%.
The value for `O=[N+]([O-])c1cc(-c2nnc(Nc3ccccc3)c3ccccc23)ccc1N1CCOCC1` was -26.3%; that for `CCOC(=O)c1sc(C)c(C(=O)NC2CCCCC2)c1N` was -4.79%; that for `Cc1nnc(C)c2c(C)n(-c3ccc(Cl)c(N)c3)c(C)c12` was -45%.
For `CC(=O)c1cccc(NC(=O)/C(=C\c2ccco2)NC(=O)c2ccco2)c1`, the “hERG current change (%, negative = inhibition) at 10uM” value is given as -64.3%.
Next, `CN(C(=O)CO/N=C/c1ccc(OC(F)F)cc1)C1CCS(=O)(=O)C1` (stereo not drawn): -59.2%.
Next, `CCOC(=O)C1=C(C)Nc2ccccc2N=C1NC(=O)c1cccc(S(=O)(=O)NCc2ccccc2)c1`: -19.4%; `CCC(C(=O)c1ccc(O)cc1)c1ccccc1` (stereo not drawn): -5.56%.
The value for `COc1ccccc1NS(=O)(=O)c1cc(-c2cc(C)no2)ccc1OC` was -5.52%; that for `CCN(CC)C(=O)OCc1c(-c2ccccc2)ncc2ccccc12` was -25.5%.
`CCN1CCN(c2nc(Nc3cccc(F)c3)nc(N)c2[N+](=O)[O-])CC1`: the “hERG current change (%, negative = inhibition) at 10uM” value is -62.6%.
The value for `Cc1ccc(-c2nn(CC(=O)NN3CCOCC3)c(=O)c3ccccc23)cc1` was -1.66%.
The value for `Cn1c(=O)[nH]c(=O)c2c1nc(Br)n2CC(O)COc1ccc(Cl)cc1` (stereo not drawn) was -63.6%.
The value for `O=C(c1ccc2nccnc2c1)N1CCCC(N2CCN(c3ccc(F)cc3)CC2)C1` (stereo not drawn) was -9.66%; that for `O=C(Cc1cccs1)N/N=C/C(Br)=C/c1ccccc1` was 10.1%; that for `O=C(Nc1nccs1)C12CC3CC(C1)CC(C(=O)Nc1nccs1)(C3)C2` was -11.1%.
Regarding `COc1ccc(/C=C(/NC(=O)c2ccc(Br)cc2)C(=O)N2CCOCC2)cc1`, the “hERG current change (%, negative = inhibition) at 10uM” value is on record as 5.5%.
The value for `CCCn1nnc(NC(=O)c2cccc(OCC(C)C)c2)n1` was -3.93%; that for `Cc1ccc(S(=O)(=O)c2c(C)nn(C(C)(C)C)c2OC(=O)C(C)(C)C)cc1` was 15.6%; that for `CC1CN(CCCCSc2ccccc2)CC(C)O1.Cl` (stereo not drawn) was -8.71%.
The value for `O=C(Cn1cnc2ccccc21)Nc1ccc(C(=O)O)cc1.O=C(O)C(=O)O` was -71.4%; that for `CN(C)c1cc[n+](CC(O)C[n+]2ccc(N(C)C)cc2)cc1.[O-][Cl+3]([O-])([O-])[O-]` was 15.9%.
Next, `COc1ccc(NC(=O)c2oc3ccc(S(=O)(=O)N4CCOCC4)cc3c2C)cc1`: 3.58%.
